Assay results reported in the supplement of paper PMC11732987, “Enantioselective OTUD7B fragment discovery through chemoproteomics screening and high-throughput optimisation” (Communications Chemistry, 2025).

What was measured:
Assay in all cases: log2 ratio of Biotin-Ahx-Ub-VS probe labelling (fragment/DMSO); higher = less target engagement (more negative = stronger competition), active = hit call of the paper (q ≤ 0.05, log2 ratio ≤ -1)
Conditions in all cases: compound concentration: 200 uM; treatment time: 3 h
OTUD6B = biological target: T1, OTUD6B (UniProt Q8N6M0)
T1 sequence (whole entry): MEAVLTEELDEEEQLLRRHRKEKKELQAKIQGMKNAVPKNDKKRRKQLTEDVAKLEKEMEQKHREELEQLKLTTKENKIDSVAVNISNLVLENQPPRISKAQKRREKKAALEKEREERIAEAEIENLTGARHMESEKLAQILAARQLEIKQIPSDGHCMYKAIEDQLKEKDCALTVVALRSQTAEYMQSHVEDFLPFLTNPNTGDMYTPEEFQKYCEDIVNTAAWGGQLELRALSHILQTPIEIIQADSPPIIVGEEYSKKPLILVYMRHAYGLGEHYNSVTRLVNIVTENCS
In short: (§1)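 Using Biotin-Ahx-Ub-VS at 0.5 µM final for 1 h, DUBs were labelled in HEK293T lysate (495 µg per sample) that had first been treated in triplicate with fragment at 200 µM or vehicle for 3 h. NeutrAvidin enrichment, LysC and trypsin digestion and diaPASEF LC-MS/MS followed. Spectronaut label-free quantities were global-median-normalised. Values are average log2 fragment/vehicle ratios by unpaired t-test, using proteins with ≥2 unique peptides.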

OTUD7B = biological target: T2, OTUD7B (UniProt Q6GQQ9)
T2 sequence (whole entry): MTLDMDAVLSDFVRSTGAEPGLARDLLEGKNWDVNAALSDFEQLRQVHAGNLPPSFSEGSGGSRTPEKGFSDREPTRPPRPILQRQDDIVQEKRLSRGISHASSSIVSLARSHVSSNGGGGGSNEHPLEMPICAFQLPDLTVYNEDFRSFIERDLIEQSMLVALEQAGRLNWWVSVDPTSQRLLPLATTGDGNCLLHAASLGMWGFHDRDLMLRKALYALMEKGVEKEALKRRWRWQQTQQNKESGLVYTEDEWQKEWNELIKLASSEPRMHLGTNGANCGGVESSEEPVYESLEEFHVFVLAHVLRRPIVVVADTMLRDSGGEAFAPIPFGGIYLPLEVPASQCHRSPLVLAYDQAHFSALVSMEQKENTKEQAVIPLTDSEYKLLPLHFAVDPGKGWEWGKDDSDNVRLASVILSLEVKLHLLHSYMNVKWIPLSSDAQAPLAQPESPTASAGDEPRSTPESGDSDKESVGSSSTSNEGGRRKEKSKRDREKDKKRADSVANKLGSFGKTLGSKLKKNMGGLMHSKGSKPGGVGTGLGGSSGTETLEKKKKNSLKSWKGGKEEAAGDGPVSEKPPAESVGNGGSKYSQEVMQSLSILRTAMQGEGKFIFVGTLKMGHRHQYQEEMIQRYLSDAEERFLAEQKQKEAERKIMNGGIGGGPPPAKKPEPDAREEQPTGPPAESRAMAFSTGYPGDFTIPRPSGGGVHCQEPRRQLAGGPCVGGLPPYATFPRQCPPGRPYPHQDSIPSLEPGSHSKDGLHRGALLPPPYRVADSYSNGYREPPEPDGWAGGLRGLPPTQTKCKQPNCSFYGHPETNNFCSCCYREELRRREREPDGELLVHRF
In short: as §1

PRPF8 = PRPF8 (UniProt Q6P2Q9)
In short: as §1

PSMD7 = biological target: T3, PSMD7 (UniProt P51665)
T3 sequence (whole entry): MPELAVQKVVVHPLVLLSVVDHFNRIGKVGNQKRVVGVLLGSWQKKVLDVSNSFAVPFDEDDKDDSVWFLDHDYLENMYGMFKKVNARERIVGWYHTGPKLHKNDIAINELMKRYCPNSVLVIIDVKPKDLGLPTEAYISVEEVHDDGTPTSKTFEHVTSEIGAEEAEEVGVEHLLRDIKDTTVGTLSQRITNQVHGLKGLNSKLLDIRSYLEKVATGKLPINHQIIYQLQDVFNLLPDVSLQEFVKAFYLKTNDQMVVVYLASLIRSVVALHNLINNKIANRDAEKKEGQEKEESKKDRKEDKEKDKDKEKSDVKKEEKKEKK
In short: as §1

UCHL1 = UCHL1 (UniProt P09936)
In short: as §1

UCHL3 = biological target: T4, UCHL3 (UniProt P15374)
T4 sequence (whole entry): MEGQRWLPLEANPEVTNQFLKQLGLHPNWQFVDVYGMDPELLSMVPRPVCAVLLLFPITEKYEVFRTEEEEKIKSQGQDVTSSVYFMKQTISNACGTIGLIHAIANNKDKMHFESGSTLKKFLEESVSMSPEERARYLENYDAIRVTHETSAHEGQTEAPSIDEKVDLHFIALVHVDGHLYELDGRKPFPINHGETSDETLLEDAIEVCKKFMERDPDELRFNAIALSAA
In short: as §1

UCHL5 = biological target: T5, UCHL5 (UniProt Q9Y5K5)
T5 sequence (whole entry): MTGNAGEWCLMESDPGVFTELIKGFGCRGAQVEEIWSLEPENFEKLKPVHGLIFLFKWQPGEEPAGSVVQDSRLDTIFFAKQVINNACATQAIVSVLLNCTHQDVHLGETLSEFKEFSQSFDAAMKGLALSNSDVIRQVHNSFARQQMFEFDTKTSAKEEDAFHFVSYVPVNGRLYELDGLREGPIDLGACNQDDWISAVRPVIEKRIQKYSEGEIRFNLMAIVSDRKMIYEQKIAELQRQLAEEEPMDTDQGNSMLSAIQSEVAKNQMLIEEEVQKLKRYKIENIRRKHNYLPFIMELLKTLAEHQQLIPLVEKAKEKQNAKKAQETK
In short: as §1

USP10 = USP10 (UniProt Q14694)
In short: as §1

USP15 = biological target: T6, USP15 (UniProt Q9Y4E8)
T6 sequence (whole entry): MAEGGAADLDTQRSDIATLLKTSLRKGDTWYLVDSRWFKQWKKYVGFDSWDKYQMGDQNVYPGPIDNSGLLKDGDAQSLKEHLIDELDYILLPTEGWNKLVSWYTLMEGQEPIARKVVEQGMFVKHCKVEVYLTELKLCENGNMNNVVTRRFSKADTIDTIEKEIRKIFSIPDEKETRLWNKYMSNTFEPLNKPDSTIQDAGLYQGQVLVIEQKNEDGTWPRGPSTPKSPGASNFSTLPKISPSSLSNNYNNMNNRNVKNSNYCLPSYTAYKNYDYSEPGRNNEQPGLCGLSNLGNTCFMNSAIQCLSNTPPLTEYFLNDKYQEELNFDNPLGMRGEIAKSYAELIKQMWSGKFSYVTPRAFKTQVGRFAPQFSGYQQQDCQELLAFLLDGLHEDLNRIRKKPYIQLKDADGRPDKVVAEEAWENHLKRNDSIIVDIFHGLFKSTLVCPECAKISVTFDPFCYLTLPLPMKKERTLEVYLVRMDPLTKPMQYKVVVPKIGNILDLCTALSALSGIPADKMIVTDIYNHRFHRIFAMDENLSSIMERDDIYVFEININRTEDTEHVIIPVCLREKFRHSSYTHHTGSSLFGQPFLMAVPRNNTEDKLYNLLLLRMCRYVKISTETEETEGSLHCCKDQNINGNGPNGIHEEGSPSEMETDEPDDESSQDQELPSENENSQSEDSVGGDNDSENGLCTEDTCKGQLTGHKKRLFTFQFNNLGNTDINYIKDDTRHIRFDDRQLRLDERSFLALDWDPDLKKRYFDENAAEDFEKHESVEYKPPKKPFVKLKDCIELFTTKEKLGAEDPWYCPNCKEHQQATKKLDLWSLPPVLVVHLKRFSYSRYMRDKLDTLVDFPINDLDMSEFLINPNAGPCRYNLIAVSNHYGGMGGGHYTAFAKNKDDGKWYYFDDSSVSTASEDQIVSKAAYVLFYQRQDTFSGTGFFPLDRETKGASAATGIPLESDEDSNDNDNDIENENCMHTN
In short: as §1

USP16 = USP16 (UniProt Q9Y5T5)
In short: as §1

Measured: log2 ratio of Biotin-Ahx-Ub-VS probe labelling

Chain of USP16 (Q9Y5T5 whole entry, looked up): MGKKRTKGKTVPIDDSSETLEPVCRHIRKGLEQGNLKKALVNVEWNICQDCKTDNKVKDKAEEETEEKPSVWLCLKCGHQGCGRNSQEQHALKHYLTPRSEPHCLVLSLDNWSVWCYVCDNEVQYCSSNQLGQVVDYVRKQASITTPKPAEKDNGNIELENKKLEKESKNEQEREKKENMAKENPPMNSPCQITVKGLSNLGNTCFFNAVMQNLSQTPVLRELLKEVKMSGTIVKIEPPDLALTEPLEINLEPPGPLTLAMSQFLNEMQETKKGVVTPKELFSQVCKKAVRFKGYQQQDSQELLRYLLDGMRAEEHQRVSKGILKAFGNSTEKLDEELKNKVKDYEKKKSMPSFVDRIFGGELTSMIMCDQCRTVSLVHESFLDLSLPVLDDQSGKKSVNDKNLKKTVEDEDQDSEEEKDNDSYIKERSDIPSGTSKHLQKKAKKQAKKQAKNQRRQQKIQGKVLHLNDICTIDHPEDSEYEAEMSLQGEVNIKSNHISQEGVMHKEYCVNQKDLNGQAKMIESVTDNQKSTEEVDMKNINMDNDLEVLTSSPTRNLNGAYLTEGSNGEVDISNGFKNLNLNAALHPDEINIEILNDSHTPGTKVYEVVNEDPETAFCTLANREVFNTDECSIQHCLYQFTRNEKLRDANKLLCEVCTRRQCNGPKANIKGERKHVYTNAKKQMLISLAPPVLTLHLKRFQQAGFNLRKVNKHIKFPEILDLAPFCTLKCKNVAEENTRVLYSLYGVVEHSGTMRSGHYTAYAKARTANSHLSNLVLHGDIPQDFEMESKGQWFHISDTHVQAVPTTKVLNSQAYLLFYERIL
Chain of UCHL1 (P09936 whole entry, looked up): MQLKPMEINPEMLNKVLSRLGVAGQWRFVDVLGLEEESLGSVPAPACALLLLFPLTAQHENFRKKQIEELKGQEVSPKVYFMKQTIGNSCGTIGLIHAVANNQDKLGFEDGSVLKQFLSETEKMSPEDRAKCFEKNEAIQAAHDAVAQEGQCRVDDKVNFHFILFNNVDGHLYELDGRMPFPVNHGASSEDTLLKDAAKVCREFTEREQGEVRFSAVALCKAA
Chain of USP10 (Q14694 whole entry): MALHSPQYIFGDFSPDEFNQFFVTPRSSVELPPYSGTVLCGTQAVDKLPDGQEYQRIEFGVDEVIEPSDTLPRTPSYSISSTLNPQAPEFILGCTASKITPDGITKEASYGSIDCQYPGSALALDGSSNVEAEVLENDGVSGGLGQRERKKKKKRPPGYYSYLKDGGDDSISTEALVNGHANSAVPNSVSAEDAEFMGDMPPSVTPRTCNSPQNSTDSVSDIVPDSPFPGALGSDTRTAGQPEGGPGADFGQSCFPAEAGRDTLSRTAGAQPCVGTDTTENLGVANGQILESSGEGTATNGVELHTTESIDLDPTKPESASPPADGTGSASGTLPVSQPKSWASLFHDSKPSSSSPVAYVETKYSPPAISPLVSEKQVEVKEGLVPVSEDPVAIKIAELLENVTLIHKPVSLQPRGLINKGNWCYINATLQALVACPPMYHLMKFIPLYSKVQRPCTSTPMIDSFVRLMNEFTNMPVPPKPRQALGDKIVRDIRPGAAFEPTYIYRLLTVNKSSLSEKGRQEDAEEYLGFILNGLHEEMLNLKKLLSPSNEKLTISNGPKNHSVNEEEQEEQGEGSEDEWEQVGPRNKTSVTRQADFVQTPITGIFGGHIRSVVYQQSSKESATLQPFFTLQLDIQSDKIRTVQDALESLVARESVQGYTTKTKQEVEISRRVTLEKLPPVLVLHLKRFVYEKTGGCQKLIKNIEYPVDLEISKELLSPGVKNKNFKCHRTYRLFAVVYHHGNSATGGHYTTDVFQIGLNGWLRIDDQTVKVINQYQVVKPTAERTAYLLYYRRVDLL

O=C(CCl)N1CCC(C(=O)N2CCCC2)CC1
inactive: OTUD6B -0.427 | OTUD7B -0.121 | PRPF8 0.0985 | PSMD7 0.0529 | UCHL3 0.284 | UCHL5 0.037 | USP10 -0.257 | USP15 -0.395 | USP16 -0.362
active: UCHL1 -1.3
